Data taken from PubChem BioAssay (NCATS).
Values joined by “and” are separate entries in the source; they are usually repeats but may differ in a detail not shown here. Identical values can stand only once. Records with an inconclusive call do not appear. Active and inactive are the calls of the source. Calls follow the shape of the dose curve; as a rule, active = well fitted inhibition curve with a large enough effect; inconclusive = small, poorly fitted or top-dose-only effect; inactive = flat fitted curve, though single readings scatter. Where a SMILES comes first, the peptide text is derived from it. [ ]: non-standard residue; d: D form. ξ: configuration not given here. ξPhe(βξ-Me) = CC(c1ccccc1)C(N)C(=O)O; GABA = NCCCC(=O)O

Test system: CRL-7250
Assay: Cytotoxic Profiling of Annotated Libraries Using Quantitative High-Throughput Screening (AID 1296008); also: nearly all actives have a fitted effect of over 60% in size
Settings: Five cell lines viability, CellTiter-Glo ATP luminescence, 48-72 h; max response: hits give low values
How it was run: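 Cells exposed to compounds for 48 or 72 hr at 37 degrees Celsius. Viability read as ATP-coupled luminescence with CellTiter-Glo after 10 min at room temperature.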
% is scaled to controls: 0 for no effect and ±100 for the full control effect; potency is read from the fitted curve at half-maximal effect.

`CCC(=O)N[C@@H]1Cc2ccccc2[C@H](c2ccccc2)C1` was tested. Which outcome did it give?
Its outcome is “inactive”.

With `O=C(C1CC1)N1CC[C@@H](Cc2n[nH]c(=O)n2-c2ccc(-c3ccc4occc4c3)cc2)C1` as the compound, how does the max response read?
Its max response is -4.78% (inactive) and -21.6% (inactive).

`CC(C)(C)NCC(O)COc1cccc2c1CCCC2=O` (stereo not given) was tested. Which outcome did it give?
Its outcome is “inactive”.

How did the max response turn out when `CC(C)Nc1cc(-c2c[nH]c(C(=O)N[C@H](CO)c3cccc(Cl)c3)c2)c(Cl)cn1` was run?
The max response was -4.72% (inactive).

Which max response does the source give for `COc1cc(/C=C/C(=O)OC2CC(C)=C(C(=O)O)/C2=C/CO[C@@H]2O[C@H](CO)[C@@H](O)[C@H](O)[C@H]2O)ccc1O` (stereo not given in full) here?
Its max response is 4.12% (inactive).

For `CC(=O)c1cnc2ccc(-c3cc(Cl)c(O)c(Cl)c3)nc2c1NC1CCC(CN(C)C)CC1` (stereo not given), which Potency is on record?
Its Potency is 166 nM (active) and 1.19 µM (active).

Which max response does the source give for `O=C(Nc1cccnn1)N1CCC(=Cc2cccc(Oc3ccc(C(F)(F)F)cn3)c2)CC1` here?
The max response was -4.32% (inactive).

How did the max response turn out when `COc1cc(C2OCC3C(c4ccc(OC5OC(CO)C(O)C(O)C5O)c(OC)c4)OCC23)ccc1O` (stereo not given) was run?
Its max response is -7.16% (inactive).

How did the max response turn out when `O=S(=O)(NC1CCNCC1)c1cc(S(=O)(=O)c2ccccc2)ccc1C(F)(F)F` was run?
Its max response is 1.06% (inactive).

For `COc1ccc(C(O[C@@H]2O[C@H](CO)[C@@H](O)[C@H](O)[C@H]2O)C(CO)Oc2ccc(/C=C/CO)cc2OC)cc1O` (stereo not given in full), which outcome is on record?
Its outcome is “inactive”.

Which max response does the source give for `c1ccc(Cc2ncc3c(n2)CCNCC3)cc1` here?
Its max response is -2.57% (inactive).

For `CNC(=O)Nc1ccc(OC)c(NC(=O)NC(=O)c2cc(F)c(F)cc2Cl)c1`, which max response is on record?
Its max response is -5.98% (inactive).

`CC1CC(O)CC(C)(C)C1(O)CCO` (stereo not given) was tested. Which max response did it give?
The max response was -5.35% (inactive).

With `COc1cc(C(=O)OC[C@H]2O[C@H](O[C@@]3(CO)O[C@@H](CO)[C@H](O)[C@H]3O)[C@H](O)[C@@H](O)[C@@H]2O)ccc1O` as the compound, how does the max response read?
The max response was -10.5% (inactive).

Which outcome does the source give for `C=C1CC[C@H]2[C@@H](/C=C(\C)C(=O)[C@@]3(OC(C)=O)C[C@H](C)[C@H](OC(C)=O)[C@@H]3[C@H]1OC(C)=O)C2(C)C` here?
The outcome was “inactive”.

For `C/C=C(\C)C(=O)O[C@H]1[C@H](O)[C@]2(COC(C)=O)[C@H](O)C[C@]3(C)C(=CCC4[C@@]5(C)CC[C@H](O[C@@H]6O[C@H](C(=O)O)[C@@H](O[C@@H]7O[C@H](CO)[C@@H](O)[C@H](O)[C@H]7O)[C@H](O)[C@H]6O[C@@H]6O[C@H](CO)[C@@H](O)[C@H](O)[C@H]6O)[C@](C)(CO)C5CC[C@]43C)[C@@H]2CC1(C)C` (stereo not given in full), which max response is on record?
The max response was -9.07% (inactive).

Which outcome does the source give for `C/C=C(\C)C(=O)O[C@H]1[C@@H](O[C@]2(COC(=O)CC(C)C)O[C@H](COC(=O)C(C)C)[C@@H](OC(C)=O)[C@@H]2O)O[C@H](COC(C)=O)[C@@H](O)[C@@H]1O` here?
Its outcome is “inactive”.

For `O=C(O[C@H]1[C@@H]2C=CO[C@@H](O[C@@H]3O[C@H](CO)[C@@H](O)[C@H](O)[C@H]3O)[C@@H]2[C@@]2(CO)O[C@@H]12)c1ccc(O)cc1`, which max response is on record?
The max response was 1.96% (inactive).

For `COc1c(C)c(C(=O)c2ccc(N)c(C(=O)O)c2)n2ccccc12`, which max response is on record?
The max response was -6.91% (inactive).

How did the max response turn out when `Cc1nnc(C(C)C)n1C1CC2CCC(C1)N2CCC(NC(=O)C1CCC(F)(F)CC1)c1ccccc1` (stereo not given) was run?
The max response was -10.9% (inactive).

How did the outcome turn out when `CC(C)CC(=O)n1cc(C(N)=O)c(=O)cc1C(O)c1ccccc1` (stereo not given) was run?
The outcome was “inactive”.

With `NC(Cc1c[nH]c2ccccc12)C(=O)NC(CCC(=O)O)C(=O)O` (stereo not given) as the compound, how does the outcome read?
Its outcome is “inactive”.

Which max response does the source give for `C=C1CC2(C(=O)O)CC1CCC2C1(C)CCCC2(C)C(=O)OC(O)C21` (stereo not given) here?
Its max response is -12.2% (inactive).

Which max response does the source give for `C=C/C=C/[C@@H]1OC[C@H](/C=C/C=C/C)[C@H]1O` here?
The max response was -3.1% (inactive).

How did the max response turn out when `N[C@H]1C[C@H]1c1ccc(-c2cccc(O)c2)cc1` was run?
The max response was 0.175% (inactive) and -10.6% (inactive).

For `Cc1ncc([N+](=O)[O-])n1CC(O)CN1CCOCC1` (stereo not given), which outcome is on record?
The outcome was “inactive”.

Which max response does the source give for `COc1c2c(c(C)c3c1C(=O)OC3)OC1(C)CC(O)C3(O)C(C)(C)OC(=O)CCC3(C)C1C2` (stereo not given) here?
Its max response is -8.09% (inactive).

Which outcome does the source give for `CO[C@@H]1CC[C@H](OC[C@]2(COC(=O)c3ccc(C)[nH]3)[C@H](OC(C)=O)CC[C@@]3(C)[C@@H]4CC=C(C)[C@@H](C5=C(O)C(=O)OC5O)[C@]4(C)CC[C@@H]32)O[C@H]1C` (stereo not given in full) here?
Its outcome is “inactive”.

With `C=C1CC[C@H]2[C@@](C)(CCC(O)[C@@]2(C)CO)[C@@H]1C/C=C(/C(=O)O)C(O)CO` (stereo not given in full) as the compound, how does the outcome read?
Its outcome is “inactive”.

With `O=C(/C=C/c1ccc(O)cc1)OC[C@]12O[C@H]1[C@@H](O)[C@@H]1C=CO[C@@H](O[C@@H]3O[C@H](CO)[C@@H](O)[C@H](O)[C@H]3O)[C@@H]12` as the compound, how does the max response read?
Its max response is -7.12% (inactive).

`CC1(C)CC[C@]2(C(=O)O)CC[C@]3(C)C(=CCC4[C@@]5(C)C[C@@H](O)[C@H](O)C(C)(C)C5CC[C@]43C)[C@@H]2[C@@H]1O` (stereo not given in full) was tested. Which max response did it give?
Its max response is -1.48% (inactive).

For `CO[C@@H](Cc1ccc(OCCc2nc(-c3ccccc3)oc2C)c2ccsc12)C(=O)O`, which outcome is on record?
The outcome was “inactive”.

For `CC(C)(O)c1ccc2c(c1)C(O)CC1C(C)(C(=O)O)CCCC21C` (stereo not given), which max response is on record?
Its max response is -4.52% (inactive).

With `C=C1C[C@@]23CC[C@@H]4[C@](C)(C(=O)O)CCC[C@@]4(C)C2=CC[C@H]1C3` as the compound, how does the max response read?
The max response was -8.72% (inactive).

With `COc1cc2c(cc1O)C1(OC)Cc3ccc4c(c3C1N(C)CC2)OCO4` (stereo not given) as the compound, how does the max response read?
The max response was -5.51% (inactive).

Which max response does the source give for `CC(=O)N[C@H]1CCN(c2ccc(C3=NOC(CN[S+](=O)([O-])C(C)C)C3)cc2F)C1` (stereo not given in full) here?
The max response was 3.89% (inactive).

Which max response does the source give for `C[C@@H]1O[C@@H](O[C@H]2[C@H](OC(C#N)c3ccc(O)cc3)O[C@H](CO)[C@@H](O)[C@@H]2O)[C@H](O)[C@H](O)[C@H]1O` (stereo not given in full) here?
Its max response is -7.05% (inactive).

With `CC(C)CC1NC(=O)C(C(C)c2ccccc2)NC(=O)C(C(C)C)NC(=O)C(C)NC(=O)CCCNC(=O)C(Cc2c[nH]c3ccccc23)NC(=O)C(C)NC1=O` (stereo not drawn) (cyclo([GABA]AV[ξPhe(βξ-Me)]LAW); configuration not given here) as the compound, how does the max response read?
Its max response is -5.31% (inactive).

`CC1(C)CCCC2(C)C(CO)C3CCC2C31` (stereo not given) was tested. Which max response did it give?
The max response was -0.786% (inactive).

For `COc1ccc(C[C@H](N)C(=O)N[C@H]2[C@@H](O)[C@H](n3cnc4c(N(C)C)ncnc43)O[C@@H]2CO)cc1`, which Potency is on record?
Its Potency is 920 nM (active).
